Screens from PubChem.
KB-3-1 cytotox – KB-3-1 parental cell cytotoxicity; 400,000 compounds, 1.4% hits; Potency, µM (doses to about 46.1 µM), most hits filed as cytotoxic; KB-3-1 viability, CellTiter-Glo ATP luminescence, 72 h; further: on the % scale 0 is the no-effect control and ±100 the full control effect; nearly all actives have a fitted effect of over 60% in size
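Using CellTiter-Glo luminescence, growth of non-resistant KB-3-1 adenocarcinoma cells is assessed 72 h after pin-tool compound addition at 37 °C. Normalized responses across the concentration series yield fitted curves.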
S2 tox – viability counter-screen for ATXN expression inhibitors | S2 cells (HEK-293 line with an ATXN2-luciferase reporter) viability, CellTiter-Fluor protease fluorescence, 24 h | AID 651635 | Potency, µM (top dose mostly 56.7 µM), usual class: cytotoxic | 400,000 compounds, 0.49% hits; further: nearly all actives have a fitted effect of over 40% in size
HT1080 IDH1KD tx – toxicity to HT-1080 IDH1 knockdown cells (counter line) | HT-1080 IDH1 knockdown viability, ATP luminescence, 48 h | Potency, µM (highest dose often 46.1 µM), for inactives: top-dose activity, negative = toxicity, most hits filed as cytotoxic | 360,000 compounds, 2% hits;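 further: 0% = DMSO wells and -100% = cell-free medium wells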
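Luminescent ATP read-out (CellTiter-Glo, 10 min at room temperature) after 48 h compound exposure at 37 °C gave viability of IDH1-knockdown HT-1080 cells. Activity was normalised to DMSO and cell-free wells, then fitted as concentration-response curves.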
KB-V1 MDR tox – kills drug-selected multidrug resistant KB-V1 cells. KB-V1 MDR cells viability, CellTiter-Glo, 72 h. 400,000 compounds, 3.4% hits. Potency, µM (top dose mostly 46.1 µM), hits mostly cytotoxic; further: on the % scale 0 is the no-effect control and ±100 the full control effect; nearly all actives have a fitted effect of over 60% in size
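In this primary screen, KB-V1 cells overexpressing P-gp are incubated with library compounds (lowest to highest concentration) for 72 h at 37 degrees C before a luminescent ATP viability read.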
HT1080-NT tox – kills 2HG-producing HT-1080-NT fibrosarcoma cells; HT-1080-NT fibrosarcoma viability, CellTiter-Glo ATP luminescence, 48 h; Potency, µM (highest dose often 46.1 µM), inactives show at the top dose activity, negative = less viability, hits mostly cytotoxic; 360,000 compounds, 1.6% hits; AID 686970;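 further: NT is the 2HG producing partner of a matched IDH1 knockdown line; 0% = DMSO-treated cells and -100% = media-only wells without cells; nearly all actives have a fitted effect of over 55% in size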
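Fibrosarcoma NT cells, 750 per well in 5% FBS RPMI, were exposed to compound for 48 hours. Viability: CellTiter-Glo luminescence.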
ATXN2 expr inh – inhibitors of ATXN2 expression; AID 1745845; HEK-293 ATXN2-luciferase reporter, luminescence, 24 h; Potency, µM (top dose mostly 57 µM), for inactives: top-dose activity change, negative = inhibition, usual class: inhibitors; 360,000 compounds, 0.72% hits; further: on the % scale 0 is the no-effect control and ±100 the full control effect; nearly all actives have a fitted effect of over 55% in size
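ATXN2-luciferase reporter cells (luciferase flanked by upstream and downstream ATXN2 gene portions) were treated 24 h at 37 °C with compounds at up to 57 uM. SteadyGlo luminescence gave expression; GF-AFC fluorescence gave viability.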
An asterisk follows results filed as active; i = inactive; ? = inconclusive; / = no result given; [ ] = another dose, or the depositor's remark. In the library only some 6.2% were active in any assay of this set; here they are far more common. The call rests on the fitted dose curve; in most records, active means well fitted curve in the direction sought with a large enough effect; inconclusive means small, poorly fitted or top-dose-only effect, or another doubt; inactive means no such curve, though single readings can be large; an effect the other way counts as inactive or inconclusive. Potency means the concentration at half of the fitted maximal effect.

SMILES	KB-3-1 cytotox	S2 tox	HT1080 IDH1KD tx	KB-V1 MDR tox	HT1080-NT tox	ATXN2 expr inh
COc1ccc(N2C(=O)[C@@H]3C[C@H]2CN3Cc2ccc3nccnc3c2)cc1Cl	/	i	/	/	/	/
Cc1cn([C@H]2C[C@H](O)[C@@H](CNC/C=C/c3ccccc3[N+](=O)[O-])O2)c(=O)[nH]c1=O	i	i	2%	i	0%	-6%
Cc1cc(C(=O)N/N=C/c2ccc(-c3ccccc3Cl)o2)n[nH]1	?	i	-1%	23µM*	1%	3%
CCN1CCN(C(=O)c2ccc(Sc3ccccc3Cl)c([N+](=O)[O-])c2)CC1	i	i	-3%	13µM*	-7%	-8%
COc1ccc(Cn2nnnc2C(C(C)C)N2CCN(c3ccccc3OC)CC2)cc1 (stereo not drawn)	18µM*	?	-1%[9.24 µM]	?	-18%	-5%
CCCCCc1ccc(OCCC[n+]2ccccc2)c(CCCCC)c1	12µM*	?	5.2µM*	i	3.7µM*	?
C=CC[C@H](CC(=O)N(CCO)Cc1ccccc1)C(=O)N[C@H](COC(=O)[C@H](CC=C)CC(=O)OC(C)(C)C)Cc1ccccc1	i	22µM*	-13%	i	-13%	-2%
COc1ccc(Nc2c3c(nc4ccc(NC(=O)c5cc(Cl)ccc5OC)cc24)CCCC3)cc1OC	?	7.1µM*	/	?	/	3.2µM*
COc1ccc(N2CCN(C(=O)c3cc(-c4ccc(F)cc4)[nH]c3C)CC2)cc1	i	i	-12%	i	-14%	-29%
Cc1c(C(=O)N(C)C2CCOC2)sc2ncnc(NCc3ccc4c(c3)OCO4)c12 (stereo not drawn)	/	i	/	/	/	/
COc1ccc(S(=O)(=O)NCCc2sc(C)nc2C)cc1F	?	i	/	16µM*	/	-19%
COCCn1c(SCCCC(=O)c2ccc(Br)cc2)nnc1-c1ccncc1	10µM*	i	-18%	2.6µM*	-4%	-21%
O=C(C1CC(=O)N(c2ccc3c(c2)OCCO3)C1)N1CCN(S(=O)(=O)c2cccc(F)c2)CC1 (stereo not drawn)	i	?	-5%	21µM*	1%	-9%
O=C(c1ccc(Cl)cc1)C1CCCN(Cc2cccn2-c2ccccn2)C1 (stereo not drawn)	i	?	23µM*	i	16µM*	?
CCC/C=N/NC(=O)c1[nH]c2c([N+](=O)[O-])cccc2c1C	23µM*	?	?	i	?	?
COc1cc(CN2CCC3(CCC(CNC(=O)c4cc(C)nn4C)O3)CC2)ccc1F (stereo not drawn)	/	i	/	/	/	/
COc1ccc(-c2csc(NC(=O)c3ccccc3NS(=O)(=O)c3ccc(C)cc3)n2)cc1	2.6µM*	i	?	2.3µM*	?	?
CCOC(=O)/C(=N\Nc1cccc(C(F)(F)F)c1)N(CCOC)CCOC	i	i	-5%	23µM*	9%	-5%
CCn1cc2nc(SCC(=O)Nc3ccc(OC)cc3OC)n(Cc3ccc(Cl)cc3)c(=O)c2n1	i	i	/	i	/	-8%
CC1(C(=O)NCC2CC2)Cc2c(-c3cccc(C(N)=O)c3)ccnc2O1 (stereo not drawn)	i	i	0%	?	-16%	9%
O=C1[C@@H]2C(Cc3ccc(O)cc3)NC3(C(=O)Nc4ccc(F)cc43)[C@@H]2C(=O)N1c1ccccc1 (stereo partly drawn)	i	i	-6%	i	-13%	6%
O=C1NC[C@H](Cc2ccccc2)N(C[C@@H]2CCCN2C[C@H](Cc2ccc(O)cc2)N2C[C@H](Cc3ccccc3)N(CCc3ccccc3)C(=O)C2=O)C1=O	?	?	?	i	?	14%
CSc1cccc(NC(=O)NCc2cccc(CNC(=O)Nc3cccc(SC)c3)c2)c1	?	?	?	i	23µM*	/
CCc1ccc(NC(=O)Nc2ccon2)cc1	i	i	23%	i	16%	32%
CCc1cc(-c2[nH]ncc2-c2ccc(OC)cc2)c(O)cc1O	?	i	?	?	?	?
SMILES	KB-3-1 cytotox	S2 tox	HT1080 IDH1KD tx	KB-V1 MDR tox	HT1080-NT tox	ATXN2 expr inh
COc1cc(-c2ccc3sc(-c4ccsc4)c(C#CCO)c3c2)cc(OC)c1OC	i	?	?	i	?	25µM*
OC[C@H]1O[C@@H](n2cnc3c(NC4CCCC4)nc(Cl)nc32)[C@H](O)[C@@H]1O	i	i	7%	i	-4%	10%
COc1cc(/C=C(/C(=O)c2cccs2)c2nc3ccccc3[nH]2)ccc1O	?	?	5µM*	16µM*	7.9µM*	?
Cn1c(=O)[nH]c2cc(-c3noc(-c4cccc(Cl)c4)n3)ccc21	i	i	/	i	/	10%
O=C(CSc1ccccc1)N1CCN(c2ccccn2)CC1	i	i	12%	i	-1%	21%
C=CCn1c(=S)[nH]c2nc3c(cc2c1=O)CCCC3	?	i	8.9µM*	i	8.9µM*	30%
CCN1CCC(n2cc(CNc3cc(Cl)c4ncc(C#N)c(Nc5ccc(F)c(Cl)c5)c4c3)nn2)CC1	/	/	/	/	/	-19%
COC(=O)c1nnn(CC(=O)Nc2c(C)cccc2C)c1N	i	i	/	?	/	1%
CC(C)N(C(=O)N1CCC(c2nc(-c3ccncc3)no2)CC1)C(C)C	?	i	-24%	10µM*	-16%	-7%
CCSc1nsc(NC(=O)Nc2ccccc2F)n1	?	?	-29%	16µM*	?	38%
COc1ccc(NC(=O)C2(S(=O)(=O)c3ccc(C)cc3)CC2)c(OC)c1	i	?	/	i	/	5%
O=C(CCC1CCCN(C(=O)c2ccco2)C1)NCc1ccccc1F (stereo not drawn)	i	i	-29%	i	-15%	7%
CC(C)(C)NC(=O)NC(=O)CN1CCN(c2ccc(O)cc2)CC1	21µM*	i	-3%	?	-5%	-38%
COc1ccc(OC)c(S(=O)(=O)n2cnc3ccccc32)c1	?	i	-3%	23µM*	-6%	-30%
OCCN1CCN(Cc2ccc3c(c2)CN(Cc2ccc4ccccc4c2)CCO3)CC1	/	i	/	/	/	/
CN1CCN(NC(=O)Nc2ccc(Br)cc2Cl)CC1	i	i	-26%	i	-7%	8%
CCCCCCCCCCCC[N+](C)(C)Cc1ccccc1	/	32µM*	/	/	/	25µM*
